Consider 82 molecules from PubChem BioAssay (NCI).

In the assay the test system is HL-60(TB) leukemia. The experiment in a line: NCI-60 one-dose screen, 48 h (100 = growth as untreated, 0 = no growth, -100 = all killed). The note with it: 10 µM unless noted.

Values joined by “and” are separate entries in the source; they are usually repeats but may differ in a detail not shown here. Identical values can stand only once. This is part of a sample that, as a whole, favours compounds with a hit. Of some 83,000 tested, about 20% had one in any assay.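 Compound tested at a single concentration for 48 hours in 96-well plates; a percent growth value below 10 was scored as active.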 Active and inactive are the calls of the source.

With `O=C(C[P+](c1ccccc1)(c1ccccc1)c1ccccc1)C[P+](c1ccccc1)(c1ccccc1)c1ccccc1`, the growth is -43.6% (active). Turning to `CC(=O)Cc1nsc(NC(=O)c2cc(-c3cc(Cl)cc(Cl)c3)oc2C)n1`, the growth is 96.5% (inactive). Take `COc1ccc(-c2nc3ncccn3c2-c2nnc(-c3ccc(F)cc3)o2)cc1`: the growth is 91.1% (inactive).

Turning to `O=c1cc(/C=N\Nc2nc(-c3ccc(Cl)cc3Cl)cs2)c2cc(Cl)ccc2o1`, the growth is 92.3% (inactive).

As for `C[C@]12CC[C@@H]3c4ccc(O)cc4CC[C@H]3[C@@H]1C[C@H](O)[C@@H]2O`, the growth is 112% (inactive). Then `COCCCNc1nc(NC(=O)c2ccc(F)cc2C)cc(-c2cccnc2)n1`, with 106% (inactive); and `Cc1ccc2nc(-c3c(N)n[nH]c3CCCO)[nH]c(=O)c2c1`, with 108% (inactive); and `CCCCN(CCCC)CCCCCCCCCCO`, with 95.1% (inactive). Regarding `CN(C)CCC(=O)c1ccc(Cl)cc1`, the growth is 113% (inactive) and 110% (inactive).

As to `C[C@@H](NC(=O)[C@@H](CC(=O)N1CCC(N2CCCCC2)CC1)N1C(=O)[C@@H](N2C(=O)OC[C@@H]2c2ccccc2)[C@H]1/C=C/c1cccc(Cl)c1)c1ccccc1`, the growth is 66.3% (inactive). As to `COc1ccc2cc3[n+](cc2c1OC)CCc1cc2c(cc1-3)OCO2`, the growth was 75.4% (inactive) and 70.1% (inactive).

`CCOC(=O)C1=NN(c2ccccc2)C(=O)/C1=C\N1C(=O)CC(=O)NC1=S`: the growth was 101% (inactive). As to `COC(=O)/C(CCC=C(C)C)=C1\[C@@H](OC(C)=O)C[C@@]2(C)[C@H]1C[C@@H](O)[C@H]1[C@@]3(C)CC[C@H](NC(=O)c4cnccn4)[C@@H](C)[C@@H]3CC[C@@]12C`, the growth was 99.5% (inactive). Turning to `CCCCNc1ccc(C#N)c(OCCN(CC)CC)c1`, the growth is 88.8% (inactive). Then `COc1cc(NCC(=O)Nc2cc(Nc3ccc(C)cc3)ncn2)c(Cl)c(OC)c1Cl`, with 77.2% (inactive).

As to `O=C(NC(=O)c1ccc(F)c(Cl)c1)NC1CC1`, the growth is 88.3% (inactive) and 89% (inactive). For `COc1ccc(C(=O)c2c(N)nc3n2CCCC3)cc1OC`, the growth is 94.1% (inactive). The figure for `CCCC1CCC(O)(C(C)(O)C(=O)NC2C(=O)N3NCCCC3C(=O)N(O)C(C)C(=O)N3NCCCC3C(=O)N3NCC(O)CC3C(=O)NC(C)C(=O)OC2C(C)C)OC1CC` (configuration not stated) is -91.3% (active). For `Cc1ccc(N2CCN(C(C)C(N)=O)CC2)cc1` (configuration not stated), the growth is 158% (inactive). The figure for `O=C(CNc1nnc(-c2cccnc2SCc2ccccc2)s1)Nc1nc(Cl)cc(Cl)n1` is 96.2% (inactive). The figure for `O=C(O)c1ccc(-n2cc(CNc3ccc(Cl)cc3)c(-c3ccccc3)n2)cc1` is 95% (inactive); for `CC(=O)Nc1ccc(/C=C/C(=O)c2ccccc2)cc1` it is 79% (inactive).

Consider `Cc1ccc(S(=O)(=O)Oc2ccc(Br)cc2Br)cc1`, for which the growth was 41.5% (inactive).

On to `Oc1c(Br)cc(Br)c2ccc(Cn3cc(-c4ccccc4C(F)(F)F)nn3)nc12`, for which the growth is 0.588% (active). As to `COc1ccc(-c2cnnn2-c2nonc2-n2cccc2)cc1OC`, the growth is 11% (inactive).

As for `Clc1ccc(-n2cnc3c(Cl)ncnc32)cc1Cl`, the growth was 45.7% (inactive). Then `Cc1nc2ccccc2c(/C=C/c2ccc(Cl)cc2)c1C(=O)/C=C/c1ccc(F)cc1`, with -7.94% (active). As to `CCN(CC)C(Cl)=Nc1ccc(Cl)cc1`, the growth was 99.3% (inactive). The figure for `Nc1ccc(-c2nn3c(CCC(=O)c4nc5ncccc5[nH]4)nnc3s2)c(O)c1` is 107% (inactive). With `CS(=O)(=O)c1cccc(-c2c(-c3cccc(OS(N)(=O)=O)c3)nc3sccn23)c1`, the growth was 102% (inactive). Then `Cn1c(=O)c2[nH]c(CCCCCCCCc3nc4ccccc4[nH]3)nc2n(C)c1=O`, with 59.4% (inactive) and 71.2% (inactive); and `CC(C)Oc1ccc2cc(-c3nn(CC4CCNCC4)c4ncnc(N)c34)ccc2c1`, with 63.8% (inactive) and -56.6% (active); and `NCCOc1ncccc1/C=C1\c2ccccc2-c2ccc([N+](=O)[O-])cc21`, with -41.7% (active). `Nc1nc(N)nc(NCc2ccccc2)n1`: the growth was 98.6% (inactive).

Take `O=S(=O)(CC(O)(c1ccccc1)c1ccccc1)CC(O)(c1ccccc1)c1ccccc1`: the growth is 108% (inactive). With `CS(=O)(=O)Nc1cc(-c2ccc3ncnc(Nc4ccc5c(cnn5Cc5cccc(F)c5)c4)c3c2)cnc1Cl`, the growth is -23.9% (active). Then `CCOc1c(C#N)c2c(N)ncnc2n1C1OC(CO)C(O)C1O` (configuration not stated), with 2.98% (active); and `Cc1ccc2sc3c(NCCCNCCO)nc4ccccc4c3c(=O)c2c1`, with -0.607% (active). Then `COc1cccc2nc(Nc3cccc(NC(=O)c4cc(N5CCOCC5)cc(C(F)(F)F)c4)c3)ccc12`, with 93.5% (inactive); and `CCC(CC)COC(=O)c1ccc(O)c(O)c1`, with 8.36% (active); and `COc1ccc(/C=C/c2nc(-c3n[nH]c(=O)n3-c3ccccc3)c3ccccc3n2)cc1`, with 97.1% (inactive). For the molecule `COC(=O)/C=C/c1cc(O)c2c(c1)C(C(=O)OC)C(c1ccc(O)c(O)c1)O2` (configuration not stated), the growth was -10.5% (active) and -0.307% (active).

`Nn1c(Nc2ccc(S(=O)(=O)Nc3ncccn3)cc2)nnc(/C=C/c2c(O)ccc3ccccc23)c1=O`: the growth is 86.1% (inactive). For the molecule `Cc1ccc(C)c2c1C(=O)OC2=O`, the growth is 29.7% (inactive). With `O=C1C(Cl)=C(Nc2ccc(Nc3ccccc3)c(NC3=C(Cl)C(=O)c4ccccc4C3=O)c2)C(=O)c2ccccc21`, the growth is 61.6% (inactive). The figure for `O=C(Nc1ccc([N+](=O)[O-])cc1Cl)c1cc(Cl)ccc1O` is -30.7% (active) and -30.9% (active). The figure for `O=C(c1ccccc1)[C@H]1[C@@H]2CCCN2[C@]2(C(=O)Nc3ccc(F)cc32)[C@]12C(=O)Nc1ccccc12` is 68.3% (inactive). The figure for `O=c1c(/C=C/c2ccco2)nnc(SCCN2CCOCC2)n1/N=C/c1ccc([N+](=O)[O-])cc1` is 87.9% (inactive). `O=C(NCCc1nccs1)c1cnc2c(S)cccc2c1`: the growth is 16.6% (inactive). The figure for `COc1ccc(NC(=O)c2sc3nc(C)c(C(=O)/C=C/c4cccc(OC)c4)cc3c2N)cc1` is 33.6% (inactive); for `CCNCCNc1cc(-c2ccc(Cl)cc2)c(C#N)c2nc3ccccc3n12` it is -60.4% (active); for `Cc1ccccc1C1=N[C@@H](Cc2ccccc2)C(=O)c2c(nc3ccccn23)N1` it is 125% (inactive). Then `CS(=O)(=O)Nc1cc(-c2ccc3ncnc(Nc4c(Cl)ccc5c4OCO5)c3c2)cnc1Cl`, with -4.02% (active); and `CCN1CCN(CCC(=O)Nc2cccc(-n3cc(-c4ccncc4)c(-c4ccc(Cl)c(OC)c4)n3)c2)CC1`, with -42.1% (active).

For `CN(C)CCCn1c(=O)c2ccccc2c2cnc3[nH]ccc3c21`, the growth is 5.9% (active). Then `O=C(CN1CCOCC1)Nc1nc(-c2cc3ccccc3oc2=O)cs1`, with 102% (inactive). Then `O=C(Nc1cccc([N+](=O)[O-])c1)Nc1cccc([N+](=O)[O-])c1`, with 13% (inactive); and `O=C(CO)C(O)C(O)C(O)C(O)CO` (configuration not stated), with 101% (inactive) and 102% (inactive). `COc1cc(-c2cc(/C=C3\CCCCC3=O)[nH]n2)cc(OC)c1OC`: the growth is 97.9% (inactive).

Regarding `COc1ccc(CC(C#N)c2ccc(Cl)cc2)cc1` (configuration not stated), the growth is 84% (inactive).

As to `Cc1cs/c(=N\NC(=O)c2cc(-c3cc4ccccc4o3)nn2-c2ccccc2)n1-c1ccccc1`, the growth is 109% (inactive). Turning to `CN(C)CCCOc1ccccc1NC1=C(Cl)C(=O)C(Nc2ccccc2OCCCN(C)C)=C(Cl)C1=O`, the growth is -33.1% (active). With `CCCCCCCNc1nc(C=O)ncc1-c1ccc(C(F)(F)F)cc1`, the growth is 64.4% (inactive). The figure for `O=C(NCCc1ccccc1)C1CCC(=O)N1Cc1ccc(Br)cc1` (configuration not stated) is 89% (inactive); for `CNC(=O)Nc1ccc(-c2nc(N3CCOCC3)nc3c2cnn3C2CCOCC2)cc1` it is 11.3% (inactive); for `CN(C)c1ccc(/C=C(\C#N)c2ccccc2)cc1` it is -9.62% (active) and 16% (inactive) and 9.8% (active).

In the case of `O=C(Nc1ccc(Oc2ccc(NC(=O)Nc3ccc([N+](=O)[O-])cc3)cc2)cc1)Nc1ccc([N+](=O)[O-])cc1`, the growth was -32.6% (active). With `CCC(O)c1ccccc1` (configuration not stated), the growth is 98.6% (inactive) and 77.4% (inactive). The figure for `O=C(Cn1c(=O)sc2nc3ccccc3nc21)Nc1ncc(Cc2cccc(Cl)c2Cl)s1` is 98.3% (inactive). Then `COc1ccccc1NC(=O)OCC#CCOC(=O)Nc1ccccc1OC`, with 85.4% (inactive) and 64.8% (inactive); and `C#C[C@@]1(O)[C@@H](CO)O[C@@H](n2cc(F)c3c(N)ncnc32)[C@@H]1O`, with -22.8% (active). Then `COc1ccc(C2C=C(c3ccc(Cl)cc3)N=C3SC=CN32)cc1` (configuration not stated), with 113% (inactive); and `COc1cccc(-c2nn(-c3ccccc3)cc2-c2ccnc(NCCCNC(=O)Nc3ccc(Cl)c(Cl)c3)c2)c1`, with 16.8% (inactive). As to `C/C(Cc1ccc(Cl)cc1)=C(/c1ccc(Cl)cc1)c1ccc(OCCN(C)C)cc1`, the growth is -10.1% (active). Then `O=c1c2ccccc2c2nccn2c2cc(Cl)ccc12`, with 30.3% (inactive); and `NC(=O)Cc1nc(O)cc(=O)[nH]1`, with 87.4% (inactive); and `COc1ccc(/C(C#N)=C/c2ccccn2)cc1`, with 91.8% (inactive) and 78.1% (inactive). In the case of `O=C1c2ccccc2C(=O)c2c1ccc(C(Br)Br)c2Cl`, the growth was -9.24% (active). With `Cc1ccc(C)c(C(O)(c2cc(C)ccc2C)C2(O)CCCCC2)c1`, the growth is 96.5% (inactive).

For `CCCCCCCCCCCC[n+]1ccc(C(N)=O)cc1`, the growth was -26.3% (active). Then `COc1ccccc1Nc1nnc(-c2ccc(Cl)cc2)o1`, with -9.62% (active); and `COc1ccc(/C=N/C2=C(C#N)C(c3cccc(Cl)c3)c3c(ccc4ccccc34)O2)cc1` (configuration not stated), with -18.6% (active).
